ELG1 repair inh = ELG1-dependent DNA repair inhibition | Potency, µM (highest dose often 46.1 µM), inactives show at the top dose activity change, negative = inhibition, actives largely listed as inhibitors | HEK293T ELG1-luciferase reporter, luminescence, 16 h; DNA damage induced by 5-fluorouridine | 330,000 compounds, 2.3% hits | AID 504467; note: potency is the fitted concentration of half-maximal effect; nearly all actives have a fitted effect of over 55% in size
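In this reporter screen, reduction of luminescence relative to DMSO vehicle indicated activity. Compounds and 5-fluorouridine were added together to 2,000 cells per well, incubated for 16 hr at 37 °C, then developed with ONE-Glo.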
RORg inh = inhibitors of mouse ROR gamma transcriptional activity; Potency, µM (highest dose often 53.6 µM), for the others: at the highest dose activity change, negative = inhibition, usual class: inhibitors; P51450; Drosophila S2 Gal4-RORgamma UAS-luciferase reporter, 20 h; 310,000 compounds, 5.4% hits; note: potency is the fitted concentration of half-maximal effect; nearly all actives have a fitted effect of over 60% in size
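Compounds are pin-transferred onto Drosophila Schneider cells expressing a copper-inducible Gal4–ROR gamma transactivation domain fusion. After 1 hr, copper sulfate is added to 700 uM final; luciferase is read 20 hr later.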
TSHR antag = antagonists of human thyroid stimulating hormone receptor | activity change, negative = inhibition, % at 11.5 µM | P16473 | TSHR-expressing cells, TSH-stimulated cAMP HTRF, 2 h; hits give low values | 330,000 compounds, 0.2% hits | AID 504810;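 active = activity change below a set negative limit, meaning inhibition stronger than a set level, cut at about -70% in these data; inconclusive = activity change between two set negative limits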
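Read-out is FRET at 665 nm (cryptate excitation 337 nm) from a cryptate-tagged anti-cAMP antibody, competed by cell cAMP against cAMP-d2. Compounds are tested on freshly harvested TSHR cells challenged with 4nM TSH (EC80) for 2 hours at 37 deg C.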
B2AR arrestin = beta2AR (human) beta-arrestin recruitment activity; beta-arrestin recruitment to beta2AR, cell-based reporter; P07550; 330,000 compounds, 0.02% hits; Potency, µM (top dose mostly 46.1 µM), for inactives: top-dose activation, actives largely listed as activators;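 note: potency is the fitted concentration of half-maximal effect; 0% = DMSO controls and full agonism = EC100 isoproterenol or metaproterenol; nearly all actives have a fitted effect of over 65% in size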
Target sequence (P07550 whole entry, looked up): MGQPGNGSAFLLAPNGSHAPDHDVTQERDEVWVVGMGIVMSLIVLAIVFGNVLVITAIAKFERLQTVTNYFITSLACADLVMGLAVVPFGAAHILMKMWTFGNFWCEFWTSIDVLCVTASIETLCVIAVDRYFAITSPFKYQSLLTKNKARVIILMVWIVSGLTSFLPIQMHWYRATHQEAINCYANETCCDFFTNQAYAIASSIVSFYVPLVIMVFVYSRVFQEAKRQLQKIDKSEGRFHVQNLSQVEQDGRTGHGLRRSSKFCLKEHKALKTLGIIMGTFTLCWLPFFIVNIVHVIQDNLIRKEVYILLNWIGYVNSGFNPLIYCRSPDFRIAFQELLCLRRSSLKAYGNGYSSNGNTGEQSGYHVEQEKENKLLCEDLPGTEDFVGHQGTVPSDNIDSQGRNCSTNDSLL
Gal4-VP16 FLuc = inhibits Gal4-VP16 luciferase reporter, ROR gamma counter-screen | Drosophila S2 Gal4-VP16 UAS-luciferase, luminescence, 20 h | Potency, µM (top dose mostly 53.6 µM), for inactives: at the top dose activity, negative = inhibition, most hits filed as inhibitors | 310,000 compounds, 3.5% hits | AID 2546;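 note: Gal4-VP16 expression switched on by copper sulfate through the metallothionein promoter; potency is the fitted concentration of half-maximal effect; nearly all actives have a fitted effect of over 50% in size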
Numbers without * were called inactive; [ ] = dose if it differs, or a comment. A selection: hits, their analogues and other compounds. The true share with any hit is near 7.5%. Unless noted, calls come from the whole dose curve; as a rule, active = well fitted curve in the direction sought with a large enough effect; inconclusive = small, poorly fitted or top-dose-only effect, or another doubt; inactive = no such curve, though single readings can be large; an effect the other way counts as inactive or inconclusive. Unless noted, % is set by controls: 0 for no effect and ±100 for the full control effect.

Screening COC(=O)c1[nH]c2ccc(F)cc2c1NC(=O)CCN1CCN(Cc2ccc3c(c2)OCO3)CC1 returned ELG1 repair inh -22%, RORg inh 0%[10 µM], TSHR antag -11, B2AR arrestin 0% and Gal4-VP16 FLuc -2%.
Screening O=C(Nc1cnccn1)c1cccc(C(F)(F)F)c1 returned ELG1 repair inh inconclusive, RORg inh inconclusive, B2AR arrestin 0% and Gal4-VP16 FLuc 11%.
For COc1ccc(OCC(=O)NNC(=O)c2ccccn2)cc1 the results were ELG1 repair inh -4%, RORg inh 13µM*, TSHR antag -2, B2AR arrestin -1% and Gal4-VP16 FLuc inconclusive.
Screening Cc1cc(-c2nnc(SCC(=O)Nc3nccs3)o2)no1 returned ELG1 repair inh inconclusive, RORg inh 16µM*, TSHR antag -9, B2AR arrestin 4% and Gal4-VP16 FLuc inconclusive.
For C#CCCCO/N=C1/[C@H]2O[C@@H]2[C@@H](O)[C@H]2[C@H]1CCn1c(=O)n(Cc3cc4c(cc3Cl)OCO4)c(=O)n12 the results were RORg inh -15%[10 µM] and Gal4-VP16 FLuc -3%[10 µM].
`COc1cnc(-c2ccccn2)nc1N(C)c1ccccc1` gave ELG1 repair inh inconclusive, RORg inh 7.9µM*, TSHR antag 2, B2AR arrestin -1% and Gal4-VP16 FLuc inconclusive.
`O=C(/C=C/c1ccc2c(c1)OCO2)Nc1nc(-c2ccccc2)cs1` gave ELG1 repair inh 18µM*, RORg inh 28%, TSHR antag -79*, B2AR arrestin 0% and Gal4-VP16 FLuc -2%.
c1ccc(Nc2c3c(nc4ncnn24)CCC3)cc1 was read as ELG1 repair inh 16%, RORg inh -53%, TSHR antag -2, B2AR arrestin 0% and Gal4-VP16 FLuc -26%.
For COc1ccc(NS(=O)(=O)c2csc(C(N)=O)c2)cc1 the results were ELG1 repair inh -6%, RORg inh 16%, TSHR antag -1, B2AR arrestin 0% and Gal4-VP16 FLuc 2%.
Screening O=c1oc2ccccc2c(O)c1Cc1cc(Cl)c2cccnc2c1O returned ELG1 repair inh inconclusive, RORg inh 0.79µM*, TSHR antag -9, B2AR arrestin 3% and Gal4-VP16 FLuc 1.1µM*.

Assay outcomes (PubChem)
